Test results: PubChem BioAssay (NCI)
Values joined by “and” are separate entries in the source; they are usually repeats but may differ in a detail not shown here. Equal values may be shown once. The panel holds about 83,000 compounds, 20% with a hit somewhere; the sample as a whole holds those more often.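 Note: values are percent growth. 100 is the growth of untreated cells, values between 100 and 0 indicate rising inhibition; between -100 and 0 indicates cell death.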 Unmarked numbers belong to inactive results. Active and inactive are the calls of the source. Rule for the calls: active = growth percent below 10; inactive = the rest.

What was measured:
Experiment in all cases: NCI-60 one-dose screen, 48 h (100 = growth as untreated, 0 = no growth, -100 = all killed)
Settings in all cases: 10 µM unless noted
DU-145 prostate = test system: DU-145 prostate
K-562 leukemia = test system: K-562 leukemia
MALME-3M melanoma = test system: MALME-3M melanoma
MDA-MB-231 breast = test system: MDA-MB-231 breast
RXF 393 renal = test system: RXF 393 renal
SF-268 CNS = test system: SF-268 CNS
SF-295 CNS = test system: SF-295 CNS
SF-539 CNS = test system: SF-539 CNS
UACC-257 melanoma = test system: UACC-257 melanoma
M14 melanoma = test system: M14 melanoma

SMILES | growth (DU-145 prostate) | growth (K-562 leukemia) | growth (MALME-3M melanoma) | growth (MDA-MB-231 breast) | growth (RXF 393 renal) | growth (SF-268 CNS) | growth (SF-295 CNS) | growth (SF-539 CNS) | growth (UACC-257 melanoma) | growth (M14 melanoma)
COc1ccc(OC)c(Cn2cc(C#N)c(N)c2C(=O)c2ccc(Br)cc2)c1 | 79.1% | 15.2% | 42.6% | 60.7% | 41.8% | 68.5% | 39.1% | 47.7% | 55.6% | 33.8%
Cc1[nH]nc2ccc3nc(-c4cnn(CCO)c4)c4c(c3c12)CCCC4 | 37.9% | 38.5% | 41% | 40% | -6.62% (active) | 58.1% | 43.4% | 33.7% | 83.1% | 27.4%
CCN(C(=O)CN1C(=O)/C(=C/c2ccco2)SC1=S)C1CCS(=O)(=O)C1 (stereo not given) | 101% | 89.9% | 104% | 108% | 109% | 95.4% | 105% | 98% | 98.2% | 97.3%
CC(C)(C)c1ccc(OCc2nc3ccccc3n2-c2cccc(N)c2)cc1 | 80.8% and 124% | 33.3% and 101% | 48.7% and 101% | 53.4% and 106% | 75.3% and 90.7% | 74.4% and 112% | 57.7% and 100% | 66.7% and 100% | 73.8% and 111% | 99.8% and 103%
COc1ccc(C2=NN(C(=O)[C@H]3[C@@H](c4ccco4)c4sc(=O)[nH]c4S[C@@H]3C)C(c3ccc4ccccc4c3)C2)cc1 (stereo not given in full) | 62.7% | 16% | 50.6% | 47.5% | 11.2% | 45.3% | 38.6% | 28.6% | 43.2% | 24.1%
O=C(NN1C(=O)/C(=C/C=C/c2ccc([N+](=O)[O-])o2)SC1=S)c1ccc(O)cc1 | -100% (active) | 0.602% (active) | -97.9% (active) | -95.9% (active) | -86.2% (active) | -74.3% (active) | -85.6% (active) | -100% (active) | -90.4% (active) | -81.9% (active)
O=C(/C=C1\C(=O)N(Cc2ccccc2)c2ccccc21)c1cc2ccccc2oc1=O | 104% | 1.52% (active) | 68.9% | 81% | 86.1% | 95.6% | 104% | 98.9% | 107% | 85.1%
CC(C)CN1C(=O)/C(=C\C(=O)c2cc3ccccc3oc2=O)c2ccccc21 | 98.3% | 1.97% (active) | 59% | 87.5% | 85.4% | 106% | 105% | 102% | 106% | 85%
Cn1cc(-c2cc(N)n3nc(-c4c[nH]c5ccc(F)cc45)cc3n2)c2cccnc21 | -75.7% (active) | -32% (active) | -93% (active) | -85.9% (active) | -81.2% (active) | -27% (active) | -93.9% (active) | -96.3% (active) | -87.3% (active) | -89.5% (active)
O=c1c(-c2nc(-c3ccccc3)c(-c3ccccc3)[nH]2)coc2ccc(F)cc12 | 46.1% | 32.5% | 52% | 64% | 92.3% | 64% | 71.5% | 70.9% | 77.6% | 53.3%
Clc1ccccc1Nc1nnc(-c2c[nH]c3ccccc23)o1 | 21.5% | 6.76% (active) | 41.9% | 16% | -5.74% (active) | 48.5% | 9.04% (active) | -43.6% (active) | 65% | 22.8%
COc1ccc(N=Nc2c(N)nn3c(N)c(C#N)c(-c4ccccc4)nc23)cc1 | 24.4% | 71.8% | 28.5% | 9.1% (active) | 8.34% (active) | 11.6% | 39.4% | -3.46% (active) | 71% | 74.2%
O=C(CSc1nnc(-c2ccc(-c3nc4ccccc4[nH]3)cc2)o1)Nc1ccc(Cl)cc1 | 13.1% | 10.7% | 29.1% | -24.9% (active) | -61.7% (active) | 38.5% | 39% | -94.2% (active) | 48.9% | -0.25% (active)
